The assay in a line: inhibitors of arbovirus infection in cells – cell-based, full library, 10K replicate subset, primary screen (AID 1251).
The mark [1] stands for this setting: arbovirus infection cell-based antiviral screen, at 10 µM, stronger effect = higher value.

“And” between values parts separate entries of the source, which are not always exact repeats. Identical values can stand only once. About 720 (0.36%) of roughly 200,000 compounds were called active. Rule as the data show it: active = inhibition above about 30%; inactive = the rest, inconclusive results apart. The list comes from a sample in which actives are over-represented; it also holds similar structures and randomly drawn compounds.

Here are results for 39 compounds from PubChem BioAssay AID1251 (SRMLSC, 2008).

Usually inhibition stands for the change of the read-out against control, counted positive when it falls. Regarding `CN(C)CCCNC(=O)/C=C/c1ccc(OCc2c(F)cccc2Cl)cc1`, under setting [1], the inhibition is -27.3% (inactive).

On to `O=C(CN1CCN(S(=O)(=O)/C=C/c2ccccc2)CC1)Nc1ccc(N2CCOCC2)cc1`, for which, under setting [1], the inhibition is -11% (inactive).

With `N#Cc1c(-c2ccc(F)cc2)nc(-c2ccccc2)[nH]c1=O`, under setting [1], the inhibition is 6% (inactive).

As for `COc1ccc(C)cc1NC(=O)C(OC(=O)c1cccc(S(=O)(=O)N(C)c2ccccc2)c1)c1ccccc1` (stereo not given), the inhibition under setting [1] is 2.04% (inactive).

Take `CNC(=S)N1CCN(c2ccccn2)CC1`: under setting [1], the inhibition was 8.2% (inactive).

Consider `C=CCn1c(P(C)(=O)O)nc2ccccc21`, for which, under setting [1], the inhibition was -2% (inactive) and 0.03% (inactive).

For the compound `Cc1ccc(CN2CCN(Cc3ccc4ncccc4c3)CC2CCO)cc1` (stereo not given), under setting [1], the inhibition was 4.14% (inactive).

For `CCCCNC(=O)Nc1c(C)cc(SC#N)cc1C`, the inhibition under setting [1] was -9.26% (inactive).

For `O=C(Nc1nc(-c2ccncc2)cs1)C1COc2ccccc2O1` (stereo not given), the inhibition is, setting by setting: (arbovirus infection cell-based antiviral screen; at 10 µM; stronger effect = higher value) -2.24% (inactive); (arbovirus infection cell-based antiviral screen; measured here: 10K subset replicate screen; at 10 µM; stronger effect = higher value) 4.95%.

Take `O=C(Nc1nnc(SCc2ccc(Cl)cc2Cl)s1)C1COc2ccccc2O1` (stereo not given): the inhibition under setting [1] was 30.9% (active).

Regarding `O=C(Nc1nnc(SCc2c(Cl)cccc2Cl)s1)C1CCCO1` (stereo not given), under setting [1], the inhibition is -0.49% (inactive).

For `CC(=O)Nc1ccc(OCCC[n+]2cccc(C(=O)[O-])c2)cc1`, the inhibition under setting [1] is 1.68% (inactive).

For the compound `CCN(c1ccc(NC(=O)COC(=O)CCc2nc3ccccc3n2-c2ccccc2)cc1)C(C)C`, the inhibition under setting [1] was -15.1% (inactive).

As to `Cc1c(Cl)cccc1NC(=O)Nc1ccc(C(=O)N2CCCC2)cc1`, the inhibition under setting [1] is -2.79% (inactive).

As for `O=C1N/C(=N\N=C\c2ccco2)SC1Cc1ccc(F)cc1` (stereo not given), the inhibition under setting [1] is 29.1% (inactive).

Consider `O=C1NC(=Nc2ccc(Cl)cc2)SC1Cc1cccc(Cl)c1Cl` (stereo not given), for which the inhibition under setting [1] is 30.2% (active).

On to `NC1=NC(=O)C(Cc2cccc(Cl)c2Cl)S1` (stereo not given), for which the inhibition under setting [1] was 9.95% (inactive).

Turning to `Cc1ccc(C)n1NC(=O)c1ccc([N+](=O)[O-])cc1`, the inhibition under setting [1] was 0.14% (inactive).

As for `CCOC(=O)c1c(Cc2ccc(Cl)cc2)c[nH]c1C`, under setting [1], the inhibition is -0.75% (inactive).

For the compound `COc1cccc2c(O)cc(=O)n(C)c12`, the inhibition under setting [1] was -3.62% (inactive).

For `Cc1nc(CNS(=O)(=O)c2cccnc2)cs1`, the inhibition under setting [1] was 32.7% (active).

With `Cc1nc(CNS(=O)(=O)c2ccc(Oc3ccccc3)cc2)cs1`, under setting [1], the inhibition is 10.3% (inactive).

For `Cc1ccc(S(=O)(=O)NCc2csc(C)n2)c(C)c1`, the inhibition under setting [1] was 12.2% (inactive).

In the case of `N#C/C(=C\c1ccc(N2CCOCC2)o1)C(=O)N1CCOCC1`, the inhibition under setting [1] was -2.38% (inactive).

As for `N#Cc1c(NC(=O)C2CC(Cl)=CCC2C(=O)O)sc2c1CCCCC2` (stereo not given), the inhibition under setting [1] is 31.9% (active).

Consider `N#Cc1c(NC(=O)C2CCCO2)sc2c1CCCCC2` (stereo not given), for which, under setting [1], the inhibition is 6.23% (inactive).

In the case of `N#Cc1c(NC(=O)CCCl)sc2c1CCCCC2`, the inhibition under setting [1] was -2.94% (inactive).

As for `CC(=O)Nc1ccc(S(=O)(=O)NCC(=O)OCc2cc(=O)oc3ccc4ccccc4c23)cc1`, the inhibition under setting [1] is 2.02% (inactive).

For the compound `Cc1cc(C)n2nc(C(=O)N(C)C(c3ccccc3)c3ccccc3)nc2n1`, under setting [1], the inhibition is 24.9% (inactive).

As for `COc1cc(C(=O)NCc2ccc(-n3cccc3)cc2)cc(OC)c1OC`, the inhibition under setting [1] was 2.99% (inactive).

Regarding `N#Cc1ccccc1Sc1ccccc1C(=O)OCC(=O)NC1CCCCC1`, the inhibition under setting [1] was 5.04% (inactive).

With `COC(=O)C1=C(NC(=O)C(C)(C)C)CCS1`, under setting [1], the inhibition is 2.37% (inactive).

For `Cc1ccnc(NS(=O)(=O)c2ccc(NC(=O)c3ccc(S(=O)(=O)N(C)C)cc3)cc2)n1`, the inhibition under setting [1] is 14.3% (inactive).

With `Cc1c(CCOC(=O)CC23CC4CC(CC(C)(C4)C2)C3)sc[n+]1Cc1ccc([N+](=O)[O-])cc1`, under setting [1], the inhibition was -19.1% (inactive).

For `COC(=O)C1=C(C(=O)OC)C(c2cc([N+](=O)[O-])ccc2O)c2sc(=O)[nH]c2S1` (stereo not given), the inhibition under setting [1] was -2.76% (inactive).

For `Cc1ccc(NC(=O)c2ccccn2)cc1S(=O)(=O)N1CCOCC1`, the inhibition under setting [1] is 20% (inactive).

Regarding `Cc1cccc(NC(=O)NC(=S)NC(=O)c2ccccc2)c1`, the inhibition under setting [1] is 10.4% (inactive).

Take `CCC(=O)NCc1cc(-c2nn(C)c(=O)c3ccccc23)ccc1OC`: under setting [1], the inhibition was -10.6% (inactive).

For the compound `O=C(COC(=O)c1ccccc1F)Nc1cc(S(=O)(=O)N2CCOCC2)ccc1N1CCCC1`, the inhibition under setting [1] is 3.02% (inactive).
